Calls of active or inactive are those of the source. Entries that show only a call come without a potency. Calls come from the whole dose curve.

Sequence of Acetylcholinesterase (Homo sapiens) (P22303 whole entry, looked up): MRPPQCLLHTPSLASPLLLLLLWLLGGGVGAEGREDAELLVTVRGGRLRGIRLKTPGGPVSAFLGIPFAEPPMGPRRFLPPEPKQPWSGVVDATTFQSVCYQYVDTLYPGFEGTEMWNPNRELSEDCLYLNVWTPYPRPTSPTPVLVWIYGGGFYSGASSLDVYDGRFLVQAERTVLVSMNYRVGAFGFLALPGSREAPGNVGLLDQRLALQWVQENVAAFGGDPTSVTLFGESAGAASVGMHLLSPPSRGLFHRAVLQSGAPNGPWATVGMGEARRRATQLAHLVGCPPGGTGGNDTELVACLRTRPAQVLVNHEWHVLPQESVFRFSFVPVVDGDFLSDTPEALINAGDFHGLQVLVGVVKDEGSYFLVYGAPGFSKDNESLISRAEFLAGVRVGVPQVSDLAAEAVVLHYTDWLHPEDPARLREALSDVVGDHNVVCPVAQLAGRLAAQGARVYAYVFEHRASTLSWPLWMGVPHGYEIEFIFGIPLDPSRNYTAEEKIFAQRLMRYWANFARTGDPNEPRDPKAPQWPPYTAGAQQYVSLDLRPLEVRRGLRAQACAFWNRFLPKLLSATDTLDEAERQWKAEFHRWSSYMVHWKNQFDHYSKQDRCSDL

The first assay addresses Acetylcholinesterase (Homo sapiens) (UniProt P22303). The experiment in a line: Acetylcholinesterase (AChE) small molecule antagonists: enzyme-based qHTS assay (AID 1347397). Note: nearly all actives have a fitted effect of over 55% in size. The note with it: Potency: AChE enzyme activity inhibition; outcome: AChE enzyme activity inhibition; series mostly up to 115 µM. The gist of the method:
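Colorimetric DTNB read-out of thiocholine released from acetylthiocholine by recombinant human AChE (50 mU/mL as dispensed). Compounds were preincubated 30 min at RT before substrate/DTNB addition, with a 10 min RT reaction.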
For orientation: In qHTS, concentration-response curves come from the screen itself.
As to `O=C(OCC(O)CO)c1ccccc1Nc1ccnc2cc(Cl)ccc12` (stereo not given), the Potency entry is “inactive”.

Regarding `CCN(CC)CCNC(=O)c1ccc(NC(C)=O)cc1`, the Potency result was “inactive”.

On to `O=C1C=CC(=O)N1`, for which the Potency entry was “inactive”.

As for `O=C(CCCN1CCN(c2ccccn2)CC1)c1ccc(F)cc1`, the Potency result is “inactive”.

In the case of `CO/N=C1\CN(c2nc3c(cc2F)c(=O)c(C(=O)O)cn3C2CC2)CC1CN` (stereo not given), the call was inactive.

In the case of `Cc1ccc(O)c([C@H](CCN(C(C)C)C(C)C)c2ccccc2)c1`, the Potency result was “inactive”.

With `Cc1c(C)n(CCN(C)C)c2ccc(C(=O)OCCN(C)C)cc12`, the Potency result is “inactive”.

On to `Cc1cc(O)ccc1N`, for which the Potency entry is “inactive”.

As to `CCCCCCC[N+](CC)(CC)CCCCc1ccc(Cl)cc1`, the Potency result is “inactive”.

With `OCCN1CCN(CCCN2c3ccccc3Sc3ccc(C(F)(F)F)cc32)CC1`, the Potency entry is “inactive”.

On to `COc1ccc(-n2nc(C(F)F)cc2-c2ccc(S(C)=O)cc2)cc1` (stereo not given), for which the Potency result was “inactive”.

As for `CC(C)C[C@@H]1[C@H](c2ccccc2)OC(=O)N1CCCN1CCCCCC1`, the Potency result was “inactive”.

Regarding `CN1CCN2c3ccccc3Cc3ccccc3C2C1` (stereo not given), the Potency result is “inactive”.

For `COc1ccnc2c1CCCCC2S(=O)c1nc2ccccc2[nH]1` (stereo not given), the Potency entry was “inactive”.

Turning to `Oc1ccc(C(O)CNCCCCCCNCC(O)c2ccc(O)c(O)c2)cc1O` (stereo not given), the Potency entry is “inactive”.

In the case of `C/C=C1/C(=O)C[C@H]2[C@@H]3CCC4=CC(=O)CC[C@]4(C)[C@H]3CC[C@]12C`, the Potency entry is “inactive”.

Turning to `O=C1CC2(CCCC2)CC(=O)N1CCCCN1CCN(c2ncccn2)CC1`, the Potency entry is “inactive”.

Turning to `CC(C)COC(=O)COc1cc(Cl)c(Cl)cc1Cl`, the Potency result is “inactive”.

Take `C[C@@H]1CCC[C@H](C)N1CCCC(O)(c1ccccc1)c1ccccn1` (stereo not given in full): the Potency result is “inactive”.

As to `NS(=O)(=O)c1cc2c(cc1Cl)NC(CC1CCCC1)NS2(=O)=O` (stereo not given), the Potency result was “inactive”.

With `CCN(CC)CCOCCOC(=O)C1(c2ccccc2)CCCC1`, the Potency result is “inactive”.

Regarding `O=C1NC2CCCCN2C12CCN(CCCN1c3ccccc3CCc3ccc(Cl)cc31)CC2` (stereo not given), the Potency entry was “inactive”.

As to `O=[N+]([O-])c1cccc(S(=O)(=O)NCCNS(=O)(=O)c2cccc([N+](=O)[O-])c2)c1`, the Potency result was “inactive”.

With `O=C(O)c1cccc(N(Cc2cccnc2)c2ccc(OC(F)F)c(OC(F)F)c2)c1`, the Potency entry is “inactive”.

Take `CCc1nn(CCCN2CCN(c3cccc(Cl)c3)CC2)c(=O)n1CCOc1ccccc1`: the Potency result was “inactive”.

Consider `COc1cc2ncnc(Nc3ccc(F)c(Cl)c3)c2cc1OCCCN1CCOCC1`, for which the Potency result is “inactive”.

With `C1CCC(C(CC2CCCCN2)C2CCCCC2)CC1` (stereo not given), the Potency entry was “inactive”.

With `CC(C)=CCC1=C(O)c2ccccc2C(=O)C1=O`, the Potency entry was “inactive”.

Turning to `C=CC(=O)OCC[N+](C)(C)C`, the Potency entry is “inactive”.

With `O=C(CN1CCN(Cc2ccc3c(c2)OCO3)CC1)N1c2ccccc2Sc2ccccc21`, the Potency entry is “inactive”.

Take `CCC1=C[C@@H]2CN(C1)Cc1c([nH]c3ccccc13)[C@@](C(=O)OC)(c1cc3c(cc1OC)N(C)[C@H]1[C@@](O)(C(=O)OC)[C@H](OC(C)=O)[C@]4(CC)C=CCN5CC[C@]31[C@@H]54)C2`: the Potency entry was “inactive”.

For `O=C(c1ccc(F)cc1)C1CCN(CCn2c(=O)[nH]c3ccccc3c2=O)CC1`, the Potency entry is “inactive”.

As to `COC(=O)C(c1ccccc1Cl)N1CCc2sccc2C1` (stereo not given), the Potency entry is “inactive”.

In the case of `CC(C)C(=O)Nc1cccc(C2CN3CCSC3=N2)c1` (stereo not given), the Potency entry is “inactive”.

Consider `CCCCCCCC/C=C/CCCCCCCC1=NCCN1CCO`, for which the Potency result is “inactive”.

`Cc1nc2n(c(=O)c1CCN1CCC(c3noc4cc(F)ccc34)CC1)CCCC2`: the Potency entry is “inactive”.

On to `CN1CCCCC1CCN1c2ccccc2Sc2ccc(S(C)=O)cc21` (stereo not given), for which the Potency result is “inactive”.

Take `CCN(CC)CCNC(=O)c1cc(Cl)c(N)cc1OC`: the Potency entry was “inactive”.

In the case of `COc1ccc2cc1Oc1ccc(cc1)C[C@H]1c3c(cc4c(c3Oc3cc5c(cc3OC)CCN(C)[C@@H]5C2)OCO4)CCN1C`, the Potency result is “inactive”.

Regarding `Cc1ccc([N+](=O)[O-])cc1Cl`, the Potency entry is “inactive”.

For another assay the target is unchanged. In words: Acetylcholinesterase (AChE) small molecule antagonists: enzyme-based qHTS assay with human liver microsomes (AID 1347399). Note: nearly all actives have a fitted effect of over 60% in size. The settings on record: Potency: qHTS inhibition; outcome: qHTS inhibition; series mostly up to 115 µM. The gist of the method:
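Recombinant human AChE (50 mU/mL in the enzyme mix) and human liver microsomes (0.25 mg/mL final) were preincubated with compound and NADPH (0.25 mg/mL final) for 30 min at 37 C. Acetylthiocholine/DTNB was then added; thiocholine was read colorimetrically after 10 min at room temperature.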
Consider `O=C(OCC(O)CO)c1ccccc1Nc1ccnc2cc(Cl)ccc12` (stereo not given), for which the Potency entry was “inactive”.

Consider `CCN(CC)CCNC(=O)c1ccc(NC(C)=O)cc1`, for which the Potency entry was “inactive”.

On to `O=C1C=CC(=O)N1`, for which the Potency entry was “inactive”.

As for `O=C(CCCN1CCN(c2ccccn2)CC1)c1ccc(F)cc1`, the Potency entry is “inactive”.

In the case of `CO/N=C1\CN(c2nc3c(cc2F)c(=O)c(C(=O)O)cn3C2CC2)CC1CN` (stereo not given), the compound was called inactive.

Consider `Cc1ccc(O)c([C@H](CCN(C(C)C)C(C)C)c2ccccc2)c1`, for which the Potency entry is “inactive”.

On to `Cc1c(C)n(CCN(C)C)c2ccc(C(=O)OCCN(C)C)cc12`, for which the Potency result is “inactive”.

In the case of `Cc1cc(O)ccc1N`, the Potency entry was “inactive”.

Take `CCCCCCC[N+](CC)(CC)CCCCc1ccc(Cl)cc1`: the Potency entry was “inactive”.

For `OCCN1CCN(CCCN2c3ccccc3Sc3ccc(C(F)(F)F)cc32)CC1`, the Potency entry is “inactive”.

For the compound `COc1ccc(-n2nc(C(F)F)cc2-c2ccc(S(C)=O)cc2)cc1` (stereo not given), the Potency entry is “inactive”.

Turning to `CC(C)C[C@@H]1[C@H](c2ccccc2)OC(=O)N1CCCN1CCCCCC1`, the Potency result was “inactive”.

Turning to `CN1CCN2c3ccccc3Cc3ccccc3C2C1` (stereo not given), the Potency result is “inactive”.

Take `COc1ccnc2c1CCCCC2S(=O)c1nc2ccccc2[nH]1` (stereo not given): the Potency result is “inactive”.

Take `Oc1ccc(C(O)CNCCCCCCNCC(O)c2ccc(O)c(O)c2)cc1O` (stereo not given): the Potency entry is “inactive”.

Consider `C/C=C1/C(=O)C[C@H]2[C@@H]3CCC4=CC(=O)CC[C@]4(C)[C@H]3CC[C@]12C`, for which the Potency result is “inactive”.

With `O=C1CC2(CCCC2)CC(=O)N1CCCCN1CCN(c2ncccn2)CC1`, the Potency result was “inactive”.

Consider `CC(C)COC(=O)COc1cc(Cl)c(Cl)cc1Cl`, for which the Potency result is “inactive”.

On to `C[C@@H]1CCC[C@H](C)N1CCCC(O)(c1ccccc1)c1ccccn1` (stereo not given in full), for which the Potency entry was “inactive”.

For the compound `NS(=O)(=O)c1cc2c(cc1Cl)NC(CC1CCCC1)NS2(=O)=O` (stereo not given), the Potency result was “inactive”.

Turning to `CCN(CC)CCOCCOC(=O)C1(c2ccccc2)CCCC1`, the Potency result was “inactive”.

As to `O=C1NC2CCCCN2C12CCN(CCCN1c3ccccc3CCc3ccc(Cl)cc31)CC2` (stereo not given), the Potency entry was “inactive”.

With `O=[N+]([O-])c1cccc(S(=O)(=O)NCCNS(=O)(=O)c2cccc([N+](=O)[O-])c2)c1`, the Potency entry was “inactive”.

`O=C(O)c1cccc(N(Cc2cccnc2)c2ccc(OC(F)F)c(OC(F)F)c2)c1`: the Potency result was “inactive”.

Regarding `CCc1nn(CCCN2CCN(c3cccc(Cl)c3)CC2)c(=O)n1CCOc1ccccc1`, the Potency result was “inactive”.

Regarding `COc1cc2ncnc(Nc3ccc(F)c(Cl)c3)c2cc1OCCCN1CCOCC1`, the Potency result was “inactive”.

Consider `C1CCC(C(CC2CCCCN2)C2CCCCC2)CC1` (stereo not given), for which the Potency entry was “inactive”.

Regarding `CC(C)=CCC1=C(O)c2ccccc2C(=O)C1=O`, the Potency result is “inactive”.

Consider `C=CC(=O)OCC[N+](C)(C)C`, for which the Potency result was “inactive”.

Take `O=C(CN1CCN(Cc2ccc3c(c2)OCO3)CC1)N1c2ccccc2Sc2ccccc21`: the Potency entry is “inactive”.

Consider `CCC1=C[C@@H]2CN(C1)Cc1c([nH]c3ccccc13)[C@@](C(=O)OC)(c1cc3c(cc1OC)N(C)[C@H]1[C@@](O)(C(=O)OC)[C@H](OC(C)=O)[C@]4(CC)C=CCN5CC[C@]31[C@@H]54)C2`, for which the Potency result is “inactive”.

`O=C(c1ccc(F)cc1)C1CCN(CCn2c(=O)[nH]c3ccccc3c2=O)CC1`: the Potency entry is “inactive”.

In the case of `COC(=O)C(c1ccccc1Cl)N1CCc2sccc2C1` (stereo not given), the Potency entry was “inactive”.

As to `CC(C)C(=O)Nc1cccc(C2CN3CCSC3=N2)c1` (stereo not given), the Potency result is “inactive”.

As for `CCCCCCCC/C=C/CCCCCCCC1=NCCN1CCO`, the Potency result was “inactive”.

On to `Cc1nc2n(c(=O)c1CCN1CCC(c3noc4cc(F)ccc34)CC1)CCCC2`, for which the Potency entry is “inactive”.

For the compound `CN1CCCCC1CCN1c2ccccc2Sc2ccc(S(C)=O)cc21` (stereo not given), the Potency entry is “inactive”.

On to `CCN(CC)CCNC(=O)c1cc(Cl)c(N)cc1OC`, for which the Potency result was “inactive”.

With `COc1ccc2cc1Oc1ccc(cc1)C[C@H]1c3c(cc4c(c3Oc3cc5c(cc3OC)CCN(C)[C@@H]5C2)OCO4)CCN1C`, the Potency entry was “inactive”.

Turning to `Cc1ccc([N+](=O)[O-])cc1Cl`, the Potency entry is “inactive”.

(Values after PubChem BioAssay (Tox21).)
